# Data as given in paper PMC5540273 (PLoS ONE, 2017).
# Columns and labels:
# Details in all cases: concentration: 1 μM, replicates: in singlicate; n = 1
# SRMS = tested on: SRMS
# SRPK1 = tested on: SRPK1
# SRPK2 = tested on: SRPK2
# SRPK3 = tested on: SRPK3
# STK16 = tested on: STK16
# STK33 = tested on: STK33
# STK35 = tested on: STK35
# STK36 = tested on: STK36
# STK39 = tested on: STK39
# SYK = tested on: SYK
# 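Also: KINOMEscan kinase panel screen.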
SMILES,%Inh (SRMS) [%],%Inh (SRPK1) [%],%Inh (SRPK2) [%],%Inh (SRPK3) [%],%Inh (STK16) [%],%Inh (STK33) [%],%Inh (STK35) [%],%Inh (STK36) [%],%Inh (STK39) [%],%Inh (SYK) [%]
O=c1cc(N2CCOCC2)nc2n(Cc3cccc(Cl)c3)ccn12 [GSK2296823],0,16,0,51,0,0,6,0,11,5
Nc1nc(-c2cccnc2)c(-c2ccnc3ccccc23)s1 [GW684083],0,3,4,18,17,14,0,0,0,34
Fc1ccc(-c2ncn(CCCNCc3ccccc3)c2-c2ccncc2)cc1,0,31,4,23,0,0,0,20,0,23
Cn1ccc2ncnc(Nc3ccc(Oc4cccc(Cl)c4)c(Cl)c3)c21,0,20,0,0,0,26,0,6,0,4
O=C(Nc1ccccc1F)NC1CCN(c2ccnc(Nc3ccc(F)cc3)n2)C1 (centres unmarked) [GSK1379722],0,0,0,3,0,0,0,0,29,10
COc1ccc(-c2oc3ncnc(N)c3c2-c2ccc(OC)cc2)cc1 [SB-589132],6,30,53,0,57,0,0,0,24,20
NC(=O)c1sc(-n2cnc3ccccc32)cc1OCc1ccccc1F [GSK1024306],0,50,0,16,0,0,0,0,4,7
C[C@@H]1CCN(C(=O)CO)C[C@@H]1N(C)c1ncnc2[nH]ccc12,0,24,0,0,0,2,4,0,0,3
CC(C)N1CCC(n2cnc(-c3ccc(F)cc3)c2-c2ccnc(N)n2)CC1 [SB-223132],0,0,45,6,0,0,0,26,0,19
OCCOCCn1ccc2ncnc(Nc3ccc(Oc4cccc(Cl)c4)c(Cl)c3)c21,0,0,0,0,0,0,0,0,0,26
CN1CCC(n2cnc(-c3ccc(F)cc3)c2-c2ccnc(NC3CCNCC3)n2)CC1 [SB-229482],28,0,27,16,12,0,0,24,47,0
CCCc1ccc(S(=O)(=O)NC2CCN(c3ccnc(Nc4ccc(OC)cc4)n3)C2)cc1 (centres unmarked) [GSK1379737],0,28,28,0,1,0,0,15,17,18
Clc1cccc(-c2nc(Nc3ccncc3)c3ccccc3n2)c1 [GW873004],2,–,43,0,0,26,0,3,0,33
C[C@H]1CC[C@@H](C(=O)Nc2ccccc2)CN1c1cc(-c2ccc3c(N)n[nH]c3c2)nc(N)n1 [GSK2283293],19,54,0,16,0,0,0,0,0,4
CC(C)(C)OC(=O)NC1CCCN(c2cc(-c3ccc4c(N)n[nH]c4c3)nc(N)n2)C1 (centres unmarked) [GSK2286096],0,15,0,0,19,53,0,0,0,0
CCC(CC)(CC)n1cnc2c(N)ncnc21 [SKF-97620],22,14,20,22,2,0,0,4,0,11
N#Cc1ccc(Oc2ccc(Nc3ncnc4cc[nH]c34)cc2Cl)cc1,0,0,0,0,36,27,27,10,15,13

SMILES,%Inh (SRMS) [%],%Inh (SRPK1) [%],%Inh (SRPK2) [%],%Inh (SRPK3) [%],%Inh (STK16) [%],%Inh (STK33) [%],%Inh (STK35) [%],%Inh (STK36) [%],%Inh (STK39) [%],%Inh (SYK) [%]
COc1ccc(NC(=O)c2ccc(-c3cc(-c4nnc(C)o4)ccc3C)cc2)cc1 [GW595885],0,0,0,8,7,0,0,0,21,27
CCc1nc(-c2cccc(C)c2)c(-c2ccnc(NC(=O)c3ccccc3)c2)s1,0,0,0,0,6,12,0,–,0,0
Clc1ccc(-c2cc(-c3c[nH]nc3-c3ccccn3)ccn2)cc1 [GW681251],0,0,0,0,19,0,0,0,1,22
O=C(NCCCN1CCCC1=O)c1cnc(NCc2cc(Cl)ccc2Cl)nc1NC1CCNCC1,0,21,0,4,0,0,0,0,0,8
Nc1nc(-c2ccc3c(N)n[nH]c3c2)cc(N2CCCCC2)n1 [GSK2228768],0,45,0,0,5,0,0,0,0,8
COc1ccc(NC(=O)Nc2ccc(C)c(-c3ccc(C(=O)Nc4ccncc4)cc3)c2)cc1 [GSK1398475],0,0,0,0,0,0,0,0,0,0
Cl.Cl.c1ccc(-c2cc3ccncc3cc2OC2CCNCC2)cc1 [GSK1122999],0,3,0,0,0,100,0,88,0,19
CSc1ccc(NC2=C(c3ccccc3Cl)C(=O)NC2=O)cc1 [SB-342411],0,7,0,5,14,0,5,48,19,23
Cc1cccc(-c2nc(Nc3ccc4[nH]nnc4c3)c3ccccc3n2)n1 [GW867587],10,0,0,7,0,0,0,0,0,0
O=C(Nc1ccccc1)Nc1ccc(Oc2ccc3nccn3n2)cc1,3,28,16,16,0,9,0,0,0,6
CCc1nc(-c2cccc(N(C)S(=O)(=O)c3ccccc3)c2)c(-c2ccnc(Nc3ccc(N4CCN(C(C)=O)CC4)nc3)n2)s1 [GSK1645895],19,19,0,0,41,0,0,99.4,0,0
O=C(Nc1n[nH]c2nc(-c3ccco3)c(Br)cc12)c1ccc(CN2CCCC2)cc1.O=C(O)[C@H](O)[C@@H](O)C(=O)O [SB-742352],0,2,0,26,0,0,26,54,0,10
Cn1cc(-c2ccc3c(c2)CCN3C(=O)Cc2cccc(C(F)(F)F)c2)c2c(N)ncnc21 [GSK2606414],0,24,0,100,11,0,0,0,1,0
Cl.O=S(=O)(c1cccc(F)c1)c1ccc(Nc2ncnc3cc(Br)sc23)cc1Cl [GSK306886],0,100,0,0,25,0,0,0,1,5
CSc1nn2c(=O)cc(N3CCOCC3)nc2n1Cc1cccc(Cl)c1Cl [GSK2347225],0,13,0,0,14,3,65,28,0,30
COC(=O)c1cccc(NC(=O)NCCNc2ccnc(Nc3ccc(F)cc3)n2)c1 [GSK1379883],0,17,0,7,5,0,0,0,0,5
Cl.Fc1ccccc1COc1ccc(Nc2ncnc3ccc(-c4nnc(C(F)(F)F)o4)cc23)cc1Cl [GW424170],0,0,3,0,0,0,0,0,0,0
